Data on 13 compounds can be found in PubChem BioAssay (NCI).

This is part of a sample that, as a whole, favours compounds with a hit. Of some 83,000 tested, about 20% had one in any assay.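 Single-dose data. Exposure time 48 hours. Values below 10 considered active.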 A number with no mark means an inactive call. Calls of active or inactive are those of the source.

What all share (test): NCI-60 one-dose screen, 48 h (100 = growth as untreated, 0 = no growth, -100 = all killed)
Common to all, as to conditions: 10 µM unless noted

Test [1] has as its system HCT-15 colon.
Test [2] deals with HT29 colon.
Test [3] concerns SNB-75 CNS.
The subject of test [4] is SNB-19 CNS.
The test system of test [5] is U251 CNS.
The subject of test [6] is PC-3 prostate.
The test system of test [7] is SK-MEL-5 melanoma.
For test [8], the system named is UACC-62 melanoma.
Test [9] relates to LOX IMVI melanoma.
The test system of test [10] is SK-MEL-28 melanoma.

As for `O=c1[nH]c2ccccc2cc1CSc1ccccc1Nc1nccc(-c2ccc3c(c2)OCO3)n1`, the growth in [1] is 95.1%; in test [2] it was 94.4%; in test [3] it was 9.83% (active); in test [4], 63.1%; in [5], 51.3%; in test [6] it was 79.2%. In addition, the growth in test [7] was 87.2%; in [8], 68.5%; in test [9], 76.5%; in test [10], 83%.
With `Cn1cc(-c2cc(N)n3nc(-c4c[nH]c5ccc(Cl)cc45)cc3n2)c2cc(Br)cnc21`, the growth in [1] is -80.2% (active); in test [2], -72% (active); in test [3], -24.4% (active); in test [4], 2.78% (active); in [5], -73.9% (active); in test [6], -52.4% (active). For the same compound, the growth in test [7] was -57% (active); in test [8] it was -59.6% (active); in [9], -93.3% (active); in test [10], -25.9% (active).
Consider `O=C(c1ccc(O)cc1)C1[C@H](c2ccc(Cl)cc2)[C@@H](c2ccccc2)NC12C(=O)Nc1ccccc12` (stereo not given in full), for which the growth in test [1] was -70.8% (active); in test [2], -66.3% (active); in [3], 43.5%; in test [4], 13.2%; in test [5], -0.272% (active); in test [6], 1.61% (active). Also, the growth in [7] is -92.9% (active); in test [8], -22.4% (active); in [9], -100% (active); in [10], 17.9%.
`N#Cc1c(-c2ccc(F)cc2)nc(SCc2ccccc2)nc1N1CCNCC1`: the growth in test [1] is -87.9% (active); in [2], -70.7% (active); in [3], -93% (active); in [4], -81.4% (active); in test [5], -95.8% (active); in [6], -51.6% (active). For the same compound, the growth in test [7] was -100% (active); in test [8], -97.3% (active); in test [9], -93.6% (active); in test [10], -96.3% (active).
Take `O=C(CSc1nnc(-c2ccc(-c3nc4ccc(Cl)cc4[nH]3)cc2)o1)Nc1ccc(Br)cc1`: the growth is 18.6% in [1]; 28.6% in [2]; 46% in [3]; -17.5% (active) in test [4]; -89.8% (active) in test [5]; -29.1% (active) in [6]. Further, the growth in [7] is -6.99% (active); in test [8], -53.4% (active); in test [9], -100% (active); in test [10] it was -80.6% (active).
In the case of `CNc1nc2ccccc2n2c(-c3ccc(O)c(O)c3)cnc12`, the growth is 5.19% (active) in test [1]; 2.27% (active) in [2]; -15.5% (active) in [3]; 27.5% in test [4]; 6.12% (active) in test [5]; 31.7% in [6]. For the same compound, the growth was -23.6% (active) in test [7], 4.77% (active) in test [8], 5.44% (active) in test [9] and 23.3% in test [10].
Regarding `COC(=O)c1cc(C(=O)C(C)(C)C)n2c3ccccc3c3ccccc3c12`, the growth in [1] is 65.6%; in [2] it was 99.4%; in test [3], 84.1%; in test [4] it was 109%; in test [5], 97%; in [6] it was 59.2%. The growth is 88.6% in test [7], 66.7% in test [8], 91.1% in test [9] and 99.2% in test [10].
Consider `O=C(Nc1ccc(-c2ccc3c(c2)NC(=O)/C3=C\c2ccc[nH]2)cc1)Nc1ccc(Cl)c(C(F)(F)F)c1`, for which the growth in test [1] is 26.5%; in [2] it was 17.4%; in [3], 38.5%; in test [4], 72.9%; in test [5] it was 37.9%; in [6] it was 39.5%. Further, the growth in test [7] was 49.3%; in test [8], 31.7%; in test [9], 46.9%; in test [10] it was 47.7%.
As to `CN(C)c1nc(NCCNS(=O)(=O)c2ccc(C3=Nc4c(N)nc(N)nc4NC(c4ccc(C(F)(F)F)cc4)C3)cc2)nc(N2CCOCC2)n1` (stereo not given), the growth in test [1] is 53.6%; in [2], 9.6% (active); in test [3], 46%; in test [4], 49%; in test [5], 26.6%; in test [6] it was 24.2%. Besides, the growth is 25.5% in test [7], 51.5% in test [8], 0.0978% (active) in [9] and 57.4% in test [10].
As to `Cc1ccc(-c2cc(-c3ccccc3)[nH]c(=O)c2C#N)cc1`, the growth is 71% in test [1]; 114% in test [2]; 99.4% in test [3]; 84.3% in [4]; 90.8% in test [5]; 83.7% in test [6]. For the same compound, the growth is 90% in test [7], 84.6% in [8], 83% in test [9] and 109% in test [10].
Take `Cn1cc(-c2cc(N)n3nc(-c4c[nH]c5ccccc45)cc3n2)c2cc(Br)ccc21`: the growth in test [1] was -76.6% (active); in [2], -52% (active); in test [3], -47.7% (active); in test [4], -85.9% (active); in test [5], -95.2% (active); in [6], -42.7% (active). Further, the growth in test [7] was -94.5% (active); in test [8], -69.4% (active); in test [9], -79.3% (active); in [10], -59.1% (active).
On to `COc1c(B(O)O)cccc1-c1nc2ccc3cn[nH]c3c2c2c1CCCC2`, for which the growth in test [1] was 54.9%; in test [2] it was 85.8%; in test [3], -17.7% (active); in test [4] it was 54.9%; in test [5], 48.1%; in test [6] it was 60%. Also, the growth is 53.4% in test [7], 52.1% in test [8], 41.3% in [9] and 86.6% in [10].
`CC(=O)Nc1ccc(S(=O)(=O)Nc2ccc(-c3ccc4c(c3)NC(=O)/C4=C\c3ccc[nH]3)cc2)cc1`: the growth in [1] was 98.3%; in test [2], 118%; in test [3], 108%; in [4] it was 73%; in test [5] it was 89.2%; in [6], 91.4%. In addition, the growth in test [7] was 92.6%; in [8], 68.7%; in test [9], 85.2%; in test [10], 83.6%.
